Source: PubChem BioAssay (NCI)
About 79,000 compounds went through this panel and 15% of them were active in at least one assay; those are over-represented in the sample as a whole. Activity calls are given as the source filed them. No stated cut-off is given here; in the data, active means growth inhibition above about 70%; inactive means the rest.

Experiment: NCI Yeast Anticancer Drug Screen. Data for the sgs1 strain (AID 173);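 further: 0% = growth of vehicle-only control cultures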
Conditions: S. cerevisiae sgs1 mutant, hits give high values
Procedure: Growth inhibition of yeast strains with defined genetic alterations is measured as a screen for potential anti-cancer activity. Selected strains with alterations in DNA damage repair or cell cycle control were exposed to compounds and growth inhibition was measured relative to vehicle treated controls. The strain used in this assay is sgs1

Measured: growth inhibition

CCCCCCNCCCNc1c2cc(OC)ccc2nc2cccc([N+](=O)[O-])c12
active: at 11.0 µM 88% | at 33.0 µM 95% | at 100.0 µM 98%
inactive: at 1.2 µM 21% | at 3.7 µM 65%

Fc1ccc(Nc2ccc3ccccc3c2)cc1
active: at 100.0 µM 95%
inactive: at 1.2 µM -2% | at 3.7 µM 0% | at 11.0 µM 2% | at 33.0 µM 63%

CC1=CN2C(c3ccccc3)=NON(c3ccc(C)cn3)C2C=C1 (stereo not given)
inactive: at 1.2 µM -23% | at 3.7 µM -16% | at 11.0 µM -2% | at 33.0 µM -7% | at 100.0 µM 2%

Cc1c2c(nc3ccccc13)C(=O)c1cccnc1C2=O
active: at 100.0 µM 81%
inactive: at 1.2 µM -9% | at 3.7 µM -11% | at 11.0 µM -9% | at 33.0 µM 11%

O=[N+]([O-])c1cccc2nc3ccccc3c(NCCCN3CCCCC3)c12
active: at 1.2 µM 87% | at 3.7 µM 93% | at 11.0 µM 95% | at 33.0 µM 98% | at 100.0 µM 98%

Cc1ccccc1NC(=O)c1c(C)oc2c1C(=O)c1ccccc1C2=O
active: at 100.0 µM 83%
inactive: at 1.2 µM -15% | at 3.7 µM -15% | at 11.0 µM -2% | at 33.0 µM 24%

O=C(Cc1ccccc1)NNc1nc(NNC(=O)c2ccncc2)nc(Nc2ccc(Cl)cc2)n1
inactive: at 1.2 µM 3% | at 3.7 µM 7% | at 11.0 µM 7% | at 33.0 µM 6% | at 100.0 µM 4%

CC1CCC(C2=CSC3CCCCC3N2)CC1 (stereo not given)
inactive: at 1.2 µM 15% | at 3.7 µM 5% | at 11.0 µM 14% | at 33.0 µM 35% | at 100.0 µM 67%
